Screening results: PubChem, National Center for Advancing Translational Sciences (NCATS)
TrxR1 substrate: is turned over as a substrate by rat TrxR1; Potency, µM (highest dose often 114 µM); actives 0.01% (n = 390,000); O89049; AID 588456; purified TrxR1 substrate turnover, NADPH consumption readout; also: nearly all actives have a fitted effect of over 50% in size
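Rat TrxR1, dispensed at 90 nM, was prereduced with 400 uM NADPH (final) for 5 min at ~22 deg C, then incubated with compound 15 min before 400 uM selenite. A first-read NADPH fluorescence drop versus no-compound background flagged substrates.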
Coupling enz: coupling enzyme interference in Giardia aldolase counter-screen; coupling enzyme system counterscreen, AmpLite Red fluorescence; activity change, negative = inhibition, % at 58.2 µM, hits read low; actives 0.67% (n = 290,000); AID 2472; in the data active = activity change below about -30%
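Final compound at 57.5 uM, incubated 10 min at RT with coupling enzyme reagent (glyceraldehyde-3-phosphate), then 20 min with substrate and AmpLite Red detection. Fluorescence read at 525/598 nm; tests interference with the coupling assay, not aldolase inhibition.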
TrxR1 inh: rat TrxR1 inhibition | recombinant rTrxR1, NADPH fluorescence consumption, selenite substrate | Potency, µM (highest dose often 114 µM), actives largely listed as inhibitors | actives 1% (n = 390,000); also: nearly all actives have a fitted effect of over 65% in size
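Rat TrxR1 (90 nM in the dispensed reagent) was pre-reduced with 400 uM NADPH for 5 min at room temperature, then incubated with compound for 15 min. After 400 uM selenite was added, NADPH fluorescence (Ex 340/Em 450 nm) was followed for 8 min.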
GALK inh: inhibitors of human galactokinase. P51570. Purified GALK, Kinase-Glo residual ATP luminescence. Potency, µM (highest dose often 57.5 µM), actives largely listed as inhibitors. actives 0.007% (n = 270,000). AID 1868
Target sequence (P51570 whole entry, looked up): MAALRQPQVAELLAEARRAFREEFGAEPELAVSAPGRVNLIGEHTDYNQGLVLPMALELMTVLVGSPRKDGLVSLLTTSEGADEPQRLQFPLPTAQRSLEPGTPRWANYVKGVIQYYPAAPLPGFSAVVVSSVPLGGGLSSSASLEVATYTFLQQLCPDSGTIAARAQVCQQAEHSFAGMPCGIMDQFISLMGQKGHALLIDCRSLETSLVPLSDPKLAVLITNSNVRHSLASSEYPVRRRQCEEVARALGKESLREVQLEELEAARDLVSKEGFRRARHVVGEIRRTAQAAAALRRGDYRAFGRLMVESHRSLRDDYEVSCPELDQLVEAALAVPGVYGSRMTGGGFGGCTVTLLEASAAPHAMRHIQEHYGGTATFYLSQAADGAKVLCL
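Luminescence from leftover ATP (Ultra-Glo luciferase/luciferin) served as read-out after a 1 h room-temperature reaction of 5 nM GALK with 35 uM ATP and 100 uM galactose.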
VP16 counter: Gal4-VP16 reporter inhibition counter-screen. Drosophila S2 Gal4-VP16 UAS-luciferase, luminescence, 20 h. Potency, µM (titrated, usually from 53.6 µM), usual class: inhibitors. actives 3.5% (n = 310,000);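 also: Gal4-VP16 expression switched on by copper sulfate through the metallothionein promoter; nearly all actives have a fitted effect of over 50% in size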
RORg inh: ROR gamma (mouse) transcription inhibition; Potency, µM (doses to about 53.6 µM), usual class: inhibitors; P51450; actives 5.4% (n = 310,000); Drosophila S2 Gal4-RORgamma UAS-luciferase reporter, 20 h; also: nearly all actives have a fitted effect of over 60% in size
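In this cell-based reporter format, copper sulfate (700 uM final) drives Gal4–ROR gamma fusion expression from a metallothionein promoter in Drosophila Schneider cells; compounds preincubated 1 hr, reporter read after 20 hr at ambient temperature.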
A number is an active result; – = inactive; ? = inconclusive; · = no result given; [ ] = remark or other dose. This is a sample that favours compounds with a hit; in the whole collection about 5.9% have one here. Unless noted, calls follow the shape of the dose curve; as a rule, active = well fitted curve in the direction sought with a large enough effect; inconclusive = small, poorly fitted or top-dose-only effect, or another doubt; inactive = no such curve, though single readings can be large; an effect the other way counts as inactive or inconclusive.

SMILES	TrxR1 substrate	Coupling enz	TrxR1 inh	GALK inh	VP16 counter	RORg inh
Cc1cc(NC(=O)c2ccc(-c3ccccc3[N+](=O)[O-])o2)no1	–	·	–	·	·	·
Cc1ccc(NC(=S)N2CCCCC2CO)cc1C (configuration not stated)	–	–	–	–	?	7.94µM
CCOC(=O)COc1ccc(-c2nnc(-c3ccccc3)o2)cc1	–	–	–	–	?	–
CC(Nc1ccc(Br)cc1)C(=O)N/N=C/c1ccccc1OCc1ccccc1 (configuration not stated)	–	–	–	–	–	–
Cc1cc(C)n(-c2ccc3cccc(NS(C)(=O)=O)c3n2)n1	–	–	–	–	?	4.47µM
COCCN(Cc1cc2cc3c(cc2nc1Cl)OCO3)C(=O)c1ccc(C)cc1	–	–	–	–	?	1.6µM
Cc1ccc(C(=O)Cn2ncsc2=N)cc1	–	–	–	–	–	–
COC(=O)c1cc(CNC(=O)c2ccccc2Cl)ccc1OC	–	–	–	–	–	–
C=CCN1C(=O)/C(=c2\sc3nc(=O)c(Cc4ccccc4Cl)nn3c2=O)c2ccccc21	–	–	?	·	?	13µM
CC(C)NC(=O)Nc1ccc2c(c1)C(=O)N([C@H](C)CO)C[C@H](C)[C@@H](CN(C)S(C)(=O)=O)O2	–	·	–	·	·	·
S=C(Nc1nc2c(s1)CCCC2)NC1CC1	–	–	?	–	1.8µM	1.3µM
O=C(/C=C/c1ccc(F)cc1)NC(=S)Nc1ccccc1C(=O)NC1CCCCC1	–	–	–	–	13µM	?
COCCNC(=O)CSc1nc2cc(OC)c(OC)cc2c(=O)n1Cc1ccc(OC)cc1	–	–	–	–	–	–
CC(C)(C)C(=O)Nc1cccc(-c2nc3ccccc3c(=O)o2)c1	–	·	–	–	?	14.1µM
C[C@@H](NC(=O)c1[nH]cnc1C(=O)Nc1ccccc1)c1ccccc1	–	·	–	·	·	·
CCCn1c(=O)c(C(=O)NNC(=O)c2ccccc2[N+](=O)[O-])c(O)c2ccccc21	·	·	·	–	?	?
C/C(=N\NC(N)=S)c1ccc2c(c1)OCCO2	–	–	–	–	?	5µM
CC(C)OC(=O)CN1C(=O)S/C(=C/c2ccc(N3CCCCC3)o2)C1=O	–	-37.8	?	–	12.6µM	?
COC(=O)N/N=C/c1ccc(-c2cc(Cl)cc(Cl)c2)o1	–	–	–	–	–	–
CCC(C)NC(=O)c1c(N)n(/N=C/c2ccccn2)c2nc3ccccc3nc12 (configuration not stated)	–	–	–	–	–	18µM
O=C(NC(=S)NCC1COc2ccccc2O1)c1ccccc1 (configuration not stated)	–	–	?	–	–	–
CCN1CCCn2c1nc1c2c(=O)n(C)c(=O)n1C	–	–	79µM	–	–	–
CC(=O)Nc1cccc(NC(=O)Cn2cnc3c2c(=O)n(C)c(=O)n3C)c1	–	·	–	·	·	·
Cc1nc2ccc(Br)cn2c1C(=O)N/N=C\c1ccc(C(C)C)cc1	–	–	–	–	5µM	5.6µM
COC(=O)Cc1[nH]n(-c2nc3ccccc3s2)c(=O)c1C(C)=Nc1ccc(Cl)cc1	–	–	–	–	–	11µM
SMILES	TrxR1 substrate	Coupling enz	TrxR1 inh	GALK inh	VP16 counter	RORg inh
O=C(/C=C/c1ccccc1F)c1cccc([N+](=O)[O-])c1	–	–	?	·	?	?
COc1cccc(C=NNC(=S)NN=Cc2cccc(OC)c2OC)c1OC	–	·	–	·	·	·
CCSc1nnc(NC(=O)C2Cc3ccccc3CN2S(=O)(=O)CC)s1 (configuration not stated)	–	–	–	–	–	?
C=CCc1cccc(/C=N/NC(=O)CCCNc2ccc(C)cc2)c1O	–	–	–	–	2µM	1µM
CCC1CCCCN1C(=O)CSc1nc2ncccc2[nH]1 (configuration not stated)	–	·	50µM	–	–	–
Cn1c(=S)[nH]c2scc(-c3cccs3)c2c1=O	–	–	–	–	5µM	0.79µM
CCOC(=O)/C(=C/c1c(C)n(C)c2ccc([N+](=O)[O-])cc12)C(C)=O	–	–	45µM	–	?	13µM
CCc1c(-c2n[nH]c(=S)n2Cc2ccccc2)csc1C	–	–	–	–	7.94µM	2.24µM
COC(=O)c1ccc(C(=O)Nc2nnc(-c3cccnc3)o2)cc1	·	–	·	–	2.8µM	2.5µM
COc1ccccc1N1CCN(C(=O)CCC(=O)O)CC1	–	–	–	–	–	–
Cc1ccc(CN2CCC(n3nccc3NC(=O)c3ccc4c(c3)OCO4)CC2)o1	–	–	–	–	–	–
CC(=S)/C=C1\Sc2ccccc2N1C	–	–	–	–	10µM	5.01µM
Nc1c(C(=O)NCCN2CCOCC2)c2nc3ccccc3nc2n1-c1ccccc1	–	-30.3	–	–	–	–
O=C1CC(Nc2ccc(N3CCOCC3)cc2)C(=O)N1c1cccc(C(F)(F)F)c1 (configuration not stated)	–	-36	?	–	–	–
CC(=O)N1CCN(S(=O)(=O)c2ccccc2)C1c1ccccc1 (configuration not stated)	–	–	–	–	–	–
COC(=O)Nc1ccc(S(=O)(=O)Nc2cccc3ccccc23)cc1	–	–	–	–	17.8µM	?
Cc1cc(C)cc(NC(=O)CCCn2c(=O)c3cccn3c3ccccc32)c1	–[11.4 µM]	·	–	·	·	·
Cc1nc2ccc(S(=O)(=O)N(CC(=O)Nc3cccc(Cl)c3)Cc3ccccc3)cc2s1	–	·	–	·	·	·
COc1cc(OC)cc(-c2nc3nc(C)c(CCC(=O)Nc4cc(F)ccc4F)c(C)n3n2)c1	–	·	–	·	·	·
